From PubChem
A selection: hits, their analogues and other compounds. The true share with any hit is near 28%.
PLK1 kinase inh = PLK1 (human) kinase inhibition; actives 0.53% (n = 97,000); AID 619; recombinant PLK1 kinase, TR-FRET peptide phosphorylation; inhibition, % at 10 µM;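 active means inhibition of 50% or more in the single-concentration screen; inactive means inhibition below 50%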;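 further: 0% = DMSO max control and 100% = H-89 dihydrochloride min control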
CYP2C9 inh = human CYP2C9 inhibition | P11712 | CYP2C9 Supersomes, luciferin-H conversion, luminescence | inhibition, % at 5 µM | actives 20% (n = 96,000) | AID 777;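 active means blocking of liver enzyme CYP2C9 beyond about 50% at 5 µM, limit read from the data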
Target sequence (P11712 whole entry, looked up): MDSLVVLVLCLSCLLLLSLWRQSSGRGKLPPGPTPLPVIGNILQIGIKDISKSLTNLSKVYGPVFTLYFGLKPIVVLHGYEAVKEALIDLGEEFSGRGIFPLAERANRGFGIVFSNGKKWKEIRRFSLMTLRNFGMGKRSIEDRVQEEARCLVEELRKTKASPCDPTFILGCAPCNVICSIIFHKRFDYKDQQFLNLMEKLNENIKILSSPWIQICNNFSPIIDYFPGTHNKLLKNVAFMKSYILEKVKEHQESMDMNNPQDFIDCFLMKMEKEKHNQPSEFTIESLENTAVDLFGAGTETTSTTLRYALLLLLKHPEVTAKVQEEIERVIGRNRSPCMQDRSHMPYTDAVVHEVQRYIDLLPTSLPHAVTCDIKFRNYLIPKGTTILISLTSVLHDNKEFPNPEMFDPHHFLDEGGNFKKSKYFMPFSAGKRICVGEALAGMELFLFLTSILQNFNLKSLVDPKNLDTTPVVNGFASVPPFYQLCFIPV
CYP2C19 act = activators of human cytochrome P450 2C19. P33261. recombinant CYP2C19, luciferin-H EGE luminescence; active compounds read high; 0 = fully inhibited enzyme, 1 = untreated enzyme. activation factor at 5 µM. 96,000 tested, under 10 active;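 active means activation factor of at least 2 at 5 µM in the primary screen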;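 further: 0 = wells with 2.5 mM tranylcypromine and 1 = vehicle-only wells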
CYP2C19 inh = human CYP2C19 inhibition; P33261; inhibition, % at 5 µM; CYP2C19 Supersomes, luciferin-H EGE luminescence, 30 min; actives 21% (n = 96,000); AID 778;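 active means CYP2C19 inhibition above a set limit at 5 µM in the primary screen, cut at about 50% in these data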;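 further: plate controls were negative control wells for no effect and 2.5 mM tranylcypromine positive control for full effect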
Plk1 PBD FP = blocks phosphopeptide binding to human Plk1 polo box domain; P53350; Plk1 PBD phosphopeptide binding, fluorescence polarization; inhibition, %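 (tested at about 20 µM)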; actives 0.13% (n = 97,000); in the data active means inhibition above about 34%, passing the limit was not always enough
CYP2C9 act = increases human cytochrome P450 2C9 activity | P11712 | recombinant CYP2C9, luciferin-H conversion, luminescence; active compounds read high; factor 1 = untreated enzyme, 0 = blocked | activation factor at 5 µM | actives 1.4% (n = 96,000) | AID 1024;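 active means activation factor of 2 or more for CYP2C9 at a 5 µM dose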;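 further: 0 = sulfaphenazole-blocked wells and 1 = vehicle-only wells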
* = called active by the depositor; nt = no result given.

SMILES | PLK1 kinase inh | CYP2C9 inh | CYP2C19 act | CYP2C19 inh | Plk1 PBD FP | CYP2C9 act
COc1ccc(C(NC(=O)CC(C)C)NC(=O)CC(C)C)cc1OC | -11 | 4 | 1.1 | -7 | -11 | 1
COc1ccc(CCSc2nnc(C3CCCCC3)n2N)cc1 | 13 | 52* | 0.4 | 58* | 14 | 0.5
O=C(CCn1c(=S)[nH]c2ccccc2c1=O)NCC1CCCO1 (stereo not given) | 0 | -20 | 1 | 4 | 23 | 1.2
COc1ccc2[nH]cc(CCNC(=O)C3CCCNC3=O)c2c1 (stereo not given) | -7 | 3 | 0.6 | 37 | -8 | 1
CCCOC(=O)c1ccc(NC(=O)C2CCCO2)cc1 (stereo not given) | -12 | -4 | 0.7 | 32 | -5 | 1
CC1CC(=O)C2=C(C1)Nc1ccccc1N(C(=O)COc1ccccc1)C2c1ccco1 (stereo not given) | -3 | 48 | 0.4 | 56* | -10 | 0.5
CC1(C)Cc2noc(N)c2C(C)(C)N1OC(=O)c1ccco1 | -10 | nt | nt | nt | 12 | nt
CCCSCCCNC(=O)Cn1cc2c(n1)CCCCC2 | nt | 18 | 0.9 | 9 | nt | 0.8
O=C(/C=C/c1ccccc1)N1CCN(c2ccc([N+](=O)[O-])c(N3CCOCC3)c2)CC1 | -3 | 72* | 0.6 | 42 | -7 | 0.3
O[C@@H]1C2CCCC1[C@]1(O)CCCCC1C2 (stereo not given in full) | -3 | 62* | 0.9 | 11 | -17 | 0.4
Cc1cc(OCC(=O)N2CCc3ccccc3C2)c2c(-c3ccccc3)cc(=O)oc2c1 | -16 | 97* | 0.1 | 86* | -7 | 0
CCOC(=O)c1ccc(NC(=O)NC2CCN(CC(=O)NCc3ccc4c(c3)OCO4)CC2)cc1 | -4 | 10 | 1 | 4 | 16 | 0.9
Cc1ccnc(NC(=O)c2cccc(NS(=O)(=O)c3ccccc3C)c2)c1 | -4 | 33 | 0.5 | 52* | 6 | 0.7
CCOC(=O)C1=NN(c2cccc(Cl)c2)C2=NC(C)=C(C(=O)OC)C(c3cccs3)N12 (stereo not given) | -8 | nt | nt | nt | 8 | nt
O=C(NCc1ccc2c(c1)OCO2)c1ccc(N2CCCC2=O)cc1 | -12 | 29 | 0.8 | 23 | -3 | 0.7
Cc1ccc(S(=O)(=O)N(CC(=O)N2CCC(C(N)=O)CC2)Cc2ccc(F)cc2)cc1 | 4 | 38 | 0.7 | 30 | -15 | 0.6
COCCCNC(=O)CN(c1cccc(Cl)c1)S(C)(=O)=O | nt | -28 | 0.9 | 14 | nt | 1.3
CCOC(=O)c1ccc(NCc2ccncc2)cc1 | -10 | nt | nt | nt | -22 | nt
COc1ccc(CNS(=O)(=O)c2cccc(S(=O)(=O)N3CCOCC3)c2)cc1 | -14 | 46 | 0.4 | 58* | -9 | 0.5
O=C(Cn1c(N2CCN(c3ccccc3)CC2)nc2ccccc21)c1ccccc1 | nt | -11 | 1.1 | -12 | nt | 1.1
Cc1cccnc1NC(=O)COc1ccc2oc3c(c2c1)CCCC3 | -8 | nt | nt | nt | -3 | nt
CCN(CC)c1ccc(-n2c(C)c(C(C)=O)c(C(C)=O)c2C)cc1 | -13 | 80* | 0.3 | 67* | 4 | 0.2
Cc1oc2c(C)c(O)ccc2c(=O)c1-c1ccc2ccccc2n1 | -10 | 15 | 1.1 | -13 | -3 | 0.8
CCOc1ccc(N2C(=O)CC(N3CCN(c4ccccc4F)CC3)C2=O)cc1 (stereo not given) | nt | 0 | 1.1 | -13 | nt | 1
CCOC(=O)Nc1cc(C)ccc1OC | -10 | -30 | 1 | -4 | -8 | 1.3
SMILES | PLK1 kinase inh | CYP2C9 inh | CYP2C19 act | CYP2C19 inh | Plk1 PBD FP | CYP2C9 act
Cn1c(SCc2ccc(C#N)cc2)nnc1-c1cccc(Cl)c1 | -5 | 47 | 0.3 | 74* | 15 | 0.5
O=C(NCCn1ccc2ccccc21)c1ccc(S(=O)(=O)N2CCCCC2)cc1 | nt | 56* | 0.8 | 17 | nt | 0.4
Cn1c(Cn2nnc(-c3ccccc3)n2)nnc1SCc1ccccc1Cl | -1 | 64* | 1.1 | -10 | 18 | 0.4
CC(Oc1ccc(Cl)cc1Cl)c1nc(-c2ccccn2)no1 (stereo not given) | -7 | 92* | 0 | 96* | -9 | 0.1
CCN1CCCC1CNC(=O)Cn1cnc2sc(C)c(S(=O)(=O)N3CCC(C)CC3)c2c1=O (stereo not given) | -4 | nt | nt | nt | 1 | nt
O=C1CC(c2ccc3c(c2)OCO3)c2cc3c(cc2N1)OCO3 (stereo not given) | 1 | 60* | 0.4 | 64* | 3 | 0.4
